Only some compounds are listed: those with a hit (about 2.9% of all), similar ones and a draw of the others.
FID counter – displaces DNA intercalator in HCV helicase counter-screen. DNA fluorescent intercalator displacement, fluorescence. inhibition, % at 7.9 µM. 0.17% of 290,000 active. AID 1845; in the data active = inhibition above about 37%;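 note: higher means more ethidium bromide displaced from hairpin DNA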
dFosB act – activators of mouse delta FosB homodimer | activation, % at 25 µM | 0.99% of 340,000 active | AID 493131 | purified delta FosB, TAMRA-CDK5 oligo fluorescence polarization; percent of positive-control signal above neutral wells;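 active = mean activation above about 17%, with every replicate also reaching it, limit read from the data, passing the limit was not always enough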
MEKK2 mut-MEK5 – signal of MEK5 binding to mutant human MEKK2 PB1 domain | bead flow cytometry, Alexa488-MEK5 binding to MEKK2 mutant | percent response, % at 10 µM | 0.35% of 290,000 active | AID 1530; in the data active = percent response above about 24%, passing the limit was not always enough
MEKK3 PB1 HTS – modulators (inhibitors or enhancers) of MEK5 binding to human MEKK3 PB1 domain | Q99759 | bead-based flow cytometry, Alexa488-MEK5 binding to MEKK3; actives lie on both sides; 0 = blocked by unlabeled MEK5, 100 = vehicle | binding response (% of control), % at 10 µM | 1.4% of 290,000 active | AID 1529;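 active = binding response more than 3 SD above or below the average of its plate-row segment, actives on both sides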;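 note: Alexa488 bead fluorescence after subtracting the streptavidin-only scavenger bead signal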
Target sequence (Q99759 whole entry, looked up, the tested form may be a part): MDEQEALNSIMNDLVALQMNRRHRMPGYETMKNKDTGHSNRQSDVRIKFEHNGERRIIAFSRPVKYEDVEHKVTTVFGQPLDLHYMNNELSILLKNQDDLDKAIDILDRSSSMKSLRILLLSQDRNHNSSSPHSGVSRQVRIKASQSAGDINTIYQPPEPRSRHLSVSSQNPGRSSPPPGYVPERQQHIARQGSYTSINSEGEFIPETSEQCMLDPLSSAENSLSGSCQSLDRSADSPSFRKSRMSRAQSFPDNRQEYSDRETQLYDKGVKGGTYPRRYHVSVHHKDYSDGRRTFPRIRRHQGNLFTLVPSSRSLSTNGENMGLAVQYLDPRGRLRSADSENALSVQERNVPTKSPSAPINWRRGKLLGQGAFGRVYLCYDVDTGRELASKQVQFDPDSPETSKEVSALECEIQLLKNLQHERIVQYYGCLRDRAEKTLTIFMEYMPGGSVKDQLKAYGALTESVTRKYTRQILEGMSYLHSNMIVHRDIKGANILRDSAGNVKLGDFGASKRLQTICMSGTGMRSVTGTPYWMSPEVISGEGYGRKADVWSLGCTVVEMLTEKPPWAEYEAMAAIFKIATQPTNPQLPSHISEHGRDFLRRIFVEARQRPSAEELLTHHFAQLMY
MEKK2wt PB1 HTS – raises or lowers MEK5 binding to wildtype human MEKK2 PB1 domain | AID 1531 | 1.1% of 290,000 active | binding response (% of control), % at 10 µM | bead flow cytometry, Alexa488-MEK5 binding to MEKK2 WT; actives lie on both sides | Q9Y2U5; in the data active = binding response below about 67% or above about 130%
MEKK2wt confirm – raises or lowers MEK5 binding to wildtype human MEKK2, retest; bead flow cytometry, Alexa488-MEK5 binding to MEKK2 WT; actives lie on both sides; 2.4% of 5,900 active; binding response (% of control), % at 10 µM; AID 1892; shares compounds with MEKK3 PB1 HTS; in the data active = binding response below about 16% or above about 210%; inactive = in between
MEKK2mut confirm – signal of MEK5 binding to mutant human MEKK2, retest; shares compounds with MEKK3 PB1 HTS; bead flow cytometry, Alexa488-MEK5 binding to MEKK2 mutant; percent response, % at 10 µM; 2% of 5,900 active; AID 1893; in the data active = percent response mostly above about 71%, no sharp cut-off; inactive = mostly below about 38%;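 note: higher means compound restores mutant binding toward wildtype level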
MEKK3-MEK5 inh – confirmation of inhibitors of MEK5 binding to human MEKK3. shares compounds with MEKK3 PB1 HTS. bead flow cytometry, Alexa488-MEK5 binding to MEKK3; active compounds read low. binding response (% of control), % at 10 µM. 1.8% of 5,900 active. AID 1894;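 active = binding response below 72% of control, or above a set upper limit, though filed actives all read lower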;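 note: lower values mean stronger disruption of MEK5 binding to MEKK3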
Large screens that a line does not name were inactive (follow-up assays come after a bar, where shown); [ ] = dose if it differs, or a comment.

Cn1nnc2ccccc2c1=O	MEKK3 PB1 HTS 141 | MEKK2wt confirm inactive | MEKK2mut confirm inactive | MEKK3-MEK5 inh inactive
NNc1nc(-c2ccccc2)nc2sc3c(c12)CCCC3	MEKK3 PB1 HTS 142 | MEKK2wt confirm inactive | MEKK2mut confirm inactive | MEKK3-MEK5 inh inactive
O=C(C1=C[C@@H](C2CC2)C[C@@H](OCCCCO)O1)N1CCN(Cc2ccccc2)CC1	none
COc1ccc(CC(=O)NNc2ncnc3c2cnn3-c2ccccc2)cc1	MEKK3 PB1 HTS 136 | MEKK2wt confirm inactive | MEKK2mut confirm inactive | MEKK3-MEK5 inh inactive
CCC(=O)c1ccc(OCC(=O)N2CCN(S(=O)(=O)c3ccc(Cl)s3)CC2)cc1	none (no result: FID counter, MEKK2 mut-MEK5, MEKK3 PB1 HTS, MEKK2wt PB1 HTS)
CCOC(=O)c1sc2nc(CSc3ccccc3)nc(NCCN(C)C)c2c1C	MEKK2wt PB1 HTS 176 | MEKK2wt confirm inactive | MEKK2mut confirm inactive | MEKK3-MEK5 inh inactive
CC1(C(=O)O)CCC(C(=O)Nc2ccc(F)cc2)C1(C)C (configuration not stated)	none
O=C(CN(c1ccccc1)S(=O)(=O)c1ccccc1)Nc1ccccc1C(=O)NCc1ccco1	none
O=C(CCSCc1ccccc1Cl)NC1CCCC1	MEKK3 PB1 HTS 2.0[inhibitor], MEKK2wt PB1 HTS 2.0[inhibitor] | MEKK2wt confirm inactive | MEKK2mut confirm inactive | MEKK3-MEK5 inh inactive
O=S(=O)(c1cccc2nsnc12)N1CCN(c2ccc(F)cc2)CC1	MEKK3 PB1 HTS 72[inhibitor] | MEKK2wt confirm inactive | MEKK2mut confirm inactive | MEKK3-MEK5 inh inactive
Nc1c(-c2ccccc2)cnn1-c1ccc(C(=O)O)cc1	MEKK3 PB1 HTS 82[inhibitor] | MEKK2wt confirm inactive | MEKK2mut confirm inactive | MEKK3-MEK5 inh inactive
COc1cc(C(Nc2ccc(S(=O)(=O)N3CCC(C)CC3)cc2)C(=O)NCC2CCCO2)cc(OC)c1OC (configuration not stated)	none
c1ccc(CCNc2ccnc3cc4ccccc4cc23)cc1	MEKK2 mut-MEK5 97, MEKK2wt PB1 HTS 210 | MEKK2wt confirm inactive | MEKK2mut confirm inactive | MEKK3-MEK5 inh inactive
CCOC(=O)CC(=O)CSc1nc(N)c(C#N)c(-c2ccc(F)cc2)c1C#N	none
O=S(=O)(NC1CCCCCC1)c1cccc2cccnc12	none
NC(=O)COC(=O)/C=C/c1ccc(S(=O)(=O)N2CCCCCC2)cc1	none
O=C(CCN1CCC(c2ccccc2)C1)c1ccccc1 (configuration not stated)	none
C=CCn1c(SCC(=O)N2CCc3ccccc3C2)nc2sc(C)cc2c1=O	none
CCC[C@@H](CN[C@@H](CNC)[C@H](C)CC)NCC1CCC(C(C)(C)C)CC1 (some centres not stated)	FID counter 40, MEKK2wt PB1 HTS 148 | MEKK2wt confirm inactive | MEKK2mut confirm inactive | MEKK3-MEK5 inh inactive
CCN(CC)c1ccc(/C=C/C(=O)c2ccc(Br)cc2)cc1	MEKK2 mut-MEK5 431.0, MEKK2wt PB1 HTS 344.0 | MEKK2wt confirm inactive | MEKK2mut confirm inactive | MEKK3-MEK5 inh inactive
c1ccc(-c2cc(-c3ccccc3)on2)cc1	MEKK3 PB1 HTS 130 | MEKK2wt confirm inactive | MEKK2mut confirm inactive | MEKK3-MEK5 inh inactive
C=COCCn1c(-c2nonc2N)nc2ccccc21	MEKK3 PB1 HTS 122 | MEKK2wt confirm inactive | MEKK2mut confirm inactive | MEKK3-MEK5 inh inactive
CC(C)C1CC(CCNCc2ccc(N(C)C)cc2)(c2ccccc2)CCO1 (configuration not stated)	none
Cn1cc(C(=O)c2cccc(Cl)c2)cc1/C=N\O	MEKK3 PB1 HTS 42.0[inhibitor] | MEKK2wt confirm inactive | MEKK2mut confirm inactive | MEKK3-MEK5 inh inactive
CCOc1ccc(Cn2ccnc2)cc1[N+](=O)[O-]	MEKK3 PB1 HTS 129 | MEKK2wt confirm inactive | MEKK2mut confirm inactive | MEKK3-MEK5 inh inactive
CCOC(=O)c1c(CN2CCN(CC#N)CC2)n(C)c2cc(Br)c(OC)cc12	none
COc1cc2c(cc1OC)CN(C(=O)C1CCCN(C(=O)c3ccc(Cl)cc3)C1)CC2 (configuration not stated)	none (no result: FID counter, MEKK2 mut-MEK5, MEKK3 PB1 HTS, MEKK2wt PB1 HTS)
CCOP(=O)(OCC)C(NC(=O)C(F)(F)F)c1ccccc1 (configuration not stated)	MEKK3 PB1 HTS 137 | MEKK2wt confirm inactive | MEKK2mut confirm inactive | MEKK3-MEK5 inh inactive
CCOc1ccccc1N1Cc2cc(C)c(C)cc2C1	none
O=C(c1ccco1)N1CCN(Cc2nnc(-c3ccccc3)o2)CC1	none
O=C(Cc1coc(-c2ccc(F)cc2)n1)Nc1ccccc1	MEKK3 PB1 HTS 2.0[inhibitor], MEKK2wt PB1 HTS 2.0[inhibitor] | MEKK2wt confirm inactive | MEKK2mut confirm inactive | MEKK3-MEK5 inh inactive
N#CC1=C(N)OC2=C(C(=O)CCC2)[C@]12C(=O)N(CC(N)=O)c1ccccc12	MEKK3 PB1 HTS 0.0[inhibitor], MEKK2wt PB1 HTS -1.0[inhibitor] | MEKK2wt confirm inactive | MEKK2mut confirm inactive | MEKK3-MEK5 inh inactive
OCC[C@@H]1C[C@@H](O)[C@H](O)[C@]2(CCc3ccccc3CO2)O1	none
CC(C)COC(=O)c1ccc(N2C(=O)c3ccccc3C2=O)cc1	MEKK3 PB1 HTS 5.0[inhibitor], MEKK2wt PB1 HTS 7.0[inhibitor] | MEKK2wt confirm inactive | MEKK2mut confirm inactive | MEKK3-MEK5 inh inactive
CCN(CC)CCNC(=O)c1ccc(NC(=O)c2cccc(S(=O)(=O)N3c4ccccc4CC3C)c2)cc1 (configuration not stated)	MEKK2 mut-MEK5 37, MEKK2wt PB1 HTS 174 | MEKK2wt confirm inactive | MEKK2mut confirm inactive | MEKK3-MEK5 inh inactive
Cc1ccc(NC(=O)CN2C(=O)NC3(CCCCCC3)C2=O)cc1Cl	none (no result: FID counter, MEKK2 mut-MEK5, MEKK3 PB1 HTS, MEKK2wt PB1 HTS)
Cc1cccc(CN2CCc3c([nH]c4ccccc34)C2)c1	none
CNC(=O)CCc1[nH]c2ccccc2c1Sc1ccccc1	MEKK3 PB1 HTS 160.0 | MEKK2wt confirm inactive | MEKK2mut confirm inactive | MEKK3-MEK5 inh inactive
COc1ccc(N2CCN(C(=O)CSc3ccc(C)cc3)CC2)cc1	MEKK3 PB1 HTS 130.0 | MEKK2wt confirm inactive | MEKK2mut confirm inactive | MEKK3-MEK5 inh inactive
CN(C)CCN(C)Cc1c2ccccc2c(CN(C)CCN(C)C)c2ccccc12	MEKK2 mut-MEK5 24.0 | MEKK2wt confirm inactive | MEKK2mut confirm inactive | MEKK3-MEK5 inh inactive
CCCCCN(C(=O)CCC(=O)OC(C)C(=O)Nc1cccc(C#N)c1)c1c(N)n(CCCC)c(=O)[nH]c1=O (configuration not stated)	none (no result: FID counter, MEKK2 mut-MEK5, MEKK3 PB1 HTS, MEKK2wt PB1 HTS)
COc1cc2c(cc1OC)CN(CCC(C)c1ccc(Cl)cc1)CC2 (configuration not stated)	none (no result: FID counter, MEKK2 mut-MEK5, MEKK3 PB1 HTS, MEKK2wt PB1 HTS)
CCNC(=S)NNC(=O)C1CCCCC1	MEKK3 PB1 HTS 2.0[inhibitor], MEKK2wt PB1 HTS 2.0[inhibitor] | MEKK2wt confirm inactive | MEKK2mut confirm inactive | MEKK3-MEK5 inh inactive
Cc1ccccc1NC(=O)c1nc2nccc(C)n2n1	MEKK3 PB1 HTS 69[inhibitor] | MEKK2wt confirm inactive | MEKK2mut confirm inactive | MEKK3-MEK5 inh inactive

Screens deposited in PubChem BioAssay by several laboratories.
